About 1,700 (3.3%) of roughly 52,000 compounds were called active. The full list was thinned out, with actives kept by preference. Unmarked numbers belong to inactive results. No stated cut-off is given here; in the data, active means survival mostly below about 52% (no sharp cut-off); inactive means mostly above about 56%.

Among the data in PubChem BioAssay AID463173 (ICCB-Longwood Screening Facility, Harvard Medical School, 2010) are survival values, retold here.

This assay relates to Wild type. Put plainly: S. aureus survival, RN4220 and DeltatarO strains – OD600, teichoic acid synthesis inhibitors, primary screen (AID 463173). The settings on record: S. aureus RN4220 wild type/DeltatarO growth, OD600, 18 h, active compounds read low, screened at 18.75 µg/mL (by protocol).
As to `CCOc1ccc(-c2cc3nc(C4CCN(C(=O)OC(C)(C)C)CC4)c(C(=O)Nc4ccc(C)c(F)c4)cn3n2)cc1`, the survival is 86%.
The result for `C=CCn1c(=O)[nH]c(=O)n(CC=C)c1=O` reads 111%.
The result for `Cc1ccc(NC(=O)c2ccc(CN3CC(=O)N4CCCCC4C3=O)cc2)cc1` (stereo not drawn) reads -6% (active).
As to `CCSc1oc(-c2cccs2)nc1S(=O)(=O)c1ccc(Br)cc1`, the survival is 51%.
Take `Cn1ncc(Cl)c1C(=O)O`: the survival is 95%.
Take `CCN(CC)CCN(C(=O)c1ccco1)c1nc2c(C)cccc2s1`: the survival is 98%.
In the case of `FC(F)(F)c1cc(-c2ccccc2)nc2cc(-c3ccccc3)nn12` it was 75%; in that of `Cc1cccc(NC(=O)CN2C(=O)C(c3ccc(F)cc3)=NC23CCCCCC3)c1C`, 73%.
In the case of `CC(=O)Nc1nonc1-c1nc2ccccc2n1Cc1ccccc1Br` it was 97%; in that of `CC1CCc2nc3ncn(Cc4ccccc4F)c(=O)c3cc2C1` (stereo not drawn), 53%; in that of `Cc1nn(CCC(=O)NCc2ccc(N(C)C)cc2)c(=O)c2nn(-c3ccccc3)c(C)c12`, 87%.
The result for `COc1ccc(N2CCN(CC(O)COc3ccc(C(C)C)c(C)c3)CC2)cc1` (stereo not drawn) reads 85%; that for `CCN(C(=O)c1cc2c(s1)-c1ccccc1OC2)c1cccc(C(F)(F)F)c1`, 14% (active).
For `CCOc1ccc(OCC)c(NS(=O)(=O)c2c(C(=O)N3CCCCCC3)c(C)n(C)c2C)c1`, the survival was 71%.
Consider `Cc1ccc(NC(=O)CSc2nnc(C)n3c2cc2sccc23)c(C)c1`, for which the survival was 84%.
Take `COCCn1c(C)cc(O)c(C(c2ccc(Cl)cc2)N2CCN(c3ccccc3)CC2)c1=O` (stereo not drawn): the survival is 65%.
`CCOc1ccc(S(=O)(=O)NCCc2sc(-c3ccc(C)cc3)nc2C)cc1`: the survival is 73%.
The result for `COc1ccccc1CNC(=O)CSc1ncc2c(n1)-c1ccc(Cl)cc1N(Cc1ccccc1)S2(=O)=O` reads 0% (active); that for `CCSc1nc2c(c(=O)[nH]c(=O)n2C)n1CC(O)COc1ccc(Cl)cc1` (stereo not drawn), 161%.
The result for `CC(C)Oc1ccc(CNC(=O)c2cccc(NC(=O)N3CCSc4ncccc43)c2)cc1` reads 79%.
In the case of `CCCN1C(=O)C(O)(CC(=O)c2ccc(OC)c(OC)c2)c2ccccc21` (stereo not drawn) it was 130%.
Consider `COc1ccc(NC(=O)N2CCN(S(=O)(=O)c3ccc4c(ccn4C)c3)CC2)c(OC)c1`, for which the survival was 87%.
Take `Cc1ccccc1Cn1c(CCCNC(=O)C2CCCCC2)nc2ccccc21`: the survival was 101%.
In the case of `Cc1ccc2nc(N(CCCN(C)C)C(=O)c3ccco3)sc2c1` it was 72%; in that of `O=C(c1noc2c1CCCCC2)N1CCN(c2ccc(Cl)cc2)CC1`, 73%.
The result for `Cc1ccc(NC(=O)CN2CCCN(Cc3cc(C)ccc3C)S2(=O)=O)c(Cl)c1` reads 55%; that for `O=C(CSc1nc(-c2cccs2)cc(C(F)(F)F)n1)Nc1ccccc1Cl`, 99%; that for `Cn1c(=O)c(=O)n(C)c2cc(N3CCCC3)c(NC(=O)c3ccccc3Cl)cc21`, 86%.
The result for `CCOC(=O)c1sc2ncn(CC(=O)Nc3ccc(OC)c(Cl)c3)c(=O)c2c1C` reads 78%; that for `CCN(CC)CCN(C(=O)c1ccc(C(=O)OC)cc1)c1nc2ccc(Cl)cc2s1`, -6% (active); that for `O=C(Cn1c(=O)n(-c2ccccc2)c(=O)c2sc3ccccc3c21)NC1CCCC1`, 138%.
Consider `COc1cccc(NC(=O)C2=C(C)C(=O)OC23CCN(C(C)=O)CC3)c1`, for which the survival was 79%.
In the case of `CCC1CCCCN1CCCNC(=O)c1[nH]c2ccccc2c1Sc1ccc(Cl)cc1` (stereo not drawn) it was -1% (active).
With `Cc1cccc(C)c1Nc1c(-c2ccsc2)nc2cccc(C)n12`, the survival is 32%.
As for `CCCn1c(NCc2ccc(N(CC)CC)cc2)nc2ccccc21`, the survival was 0% (active).
For `Cc1c(Cl)cccc1-n1nc(C)c2c(C)cc(=O)n(CC(=O)N3CCCc4ccccc43)c21`, the survival is 71%.
The result for `Cc1ccc(C(=O)Nc2ccccc2)cc1S(=O)(=O)Nc1ccccc1` reads 70%; that for `COc1ccc2c(c1)CCc1c(C(=O)Nc3c(C)nn(Cc4ccccc4C)c3C)noc1-2`, 26%; that for `O=C(NCCC1=CCCCC1)c1ccc2c(=O)n3nc(Nc4ccccc4)sc3nc2c1`, 72%.
In the case of `CCOc1ccccc1CNC(=O)CN1C(=O)c2cccnc2Oc2ccc(C)cc21` it was 136%; in that of `Cc1ccc2nc(-c3ccc(Cl)c(NC(=O)c4ccc(Br)o4)c3)oc2c1`, 69%.
`CCc1ccc(/C=C(/C#N)c2nc(-c3ccc(C)cc3)cs2)cc1`: the survival was -2% (active).
In the case of `COC(=O)c1ccc(Cn2c(SCC(=O)Nc3ccc(F)cc3)nc3ccccc32)cc1` it was 55%.
The result for `Cc1ccnc(NC(c2cc(C)ccc2O)c2ccc3cccnc3c2O)c1` (stereo not drawn) reads 3% (active); that for `O=C(CSc1nc2ccccc2n1CC(=O)Nc1ccc(F)cc1F)Nc1ccc(F)cc1`, 72%.
In the case of `CCOc1ccc(-c2cc3nc(C4CCN(C(=O)OC(C)(C)C)CC4)c(C(=O)Nc4c(C)cccc4C)cn3n2)cc1` it was 86%; in that of `CC(C)(C)C(=O)Nc1cccc(-c2cn3cccnc3n2)c1`, 70%.
As to `O=c1c2ccccc2n(Cc2c(F)cccc2Cl)c(=O)n1CCc1ccccc1`, the survival is 83%.
With `CC(C)OCCCn1c(=O)c2ccccc2n2c(-c3ccccc3F)nnc12`, the survival is 88%.
In the case of `CCc1cc(=O)[nH]c(SCc2nc(-c3cccc(Cl)c3)no2)n1` it was 22%; in that of `CCOC(=O)c1c(Nc2ccccc2)nnc(-c2ccccc2)c1-c1ccccc1`, 5% (active).
The result for `CCCCOc1ccccc1Cn1c(=O)sc2ccccc21` reads -4% (active); that for `O=C(CSc1nc2ncccc2o1)Nc1ccc(Cl)cc1F`, 81%; that for `O=c1c2c([nH]n1-c1ccccc1)CCCC2`, 123%.
The result for `CCC(C(=O)Nc1ccccc1OC)n1c(C(=O)OC)cc2sc(Cl)cc21` (stereo not drawn) reads 0% (active); that for `CCN(C(=O)c1cn(-c2ccc(OC)cc2)c(=O)c2ccccc12)c1cccc(Cl)c1`, 119%.
As for `CCN(CC)c1ccc(CN(C(=O)c2cc(=O)c3ccccc3o2)C2CCS(=O)(=O)C2)cc1` (stereo not drawn), the survival was 76%.
Regarding `Cc1cccc(-c2noc(CN(C(=O)c3ccccc3Cl)C(C)C)n2)c1`, the survival is 86%.
The result for `O=C(c1noc2c1CCCCC2)N1CCN(c2cccc(Cl)c2)CC1` reads 73%; that for `COCCN1C(=O)c2[nH]nc(-c3cc(C)ccc3O)c2C1c1ccc(C(C)C)cc1` (stereo not drawn), 11% (active).
Take `CCC(C)NC(=O)c1cccc(NC(=O)c2nsc3ccccc23)c1` (stereo not drawn): the survival was 76%.
In the case of `COc1ccccc1CCNC(=O)c1ccc2c(c1)c(C)c(C)n2Cc1ccc(Cl)cc1` it was 77%; in that of `COc1ccc(CC(=O)N2CC(=O)Nc3ccc(Br)cc3C2c2ccc(F)cc2)cc1` (stereo not drawn), 64%; in that of `Cc1ccc2cccc(NC(=O)c3cccc4c(Br)cccc34)c2n1`, 134%.
In the case of `COC(=O)c1ccccc1NC(=O)CSc1nc(-c2ccccc2)cc(C(F)(F)F)n1` it was 19% (active); in that of `N#Cc1c(N2CCOCC2)nc(N2CCOCC2)c2c1CCN(Cc1ccccc1)C2`, 112%; in that of `COC(=O)c1c(NC(=O)c2cc3nc(-c4ccc(Br)cc4)cc(C(F)(F)F)n3n2)sc2c1CCCC2`, 82%.
In the case of `O=C(CCS(=O)(=O)c1cc2c(cc1Cl)NC(=O)CO2)NCc1ccccc1Cl` it was 88%; in that of `COCCn1c(SCC(=O)c2c(C)[nH]c3ccccc23)nc2cc(C(=O)NC(C)C)ccc2c1=O`, 74%; in that of `COc1ccc(NC(=O)CSc2ncc3c(n2)-c2cc(Cl)ccc2N(Cc2ccccc2F)S3(=O)=O)cc1`, 65%.
With `COc1ccc(-c2nc3ccccc3o2)cc1NC(=O)COc1ccc(C(C)(C)C)cc1`, the survival is 2% (active).
Consider `CCOc1ccc(-c2oc3cc(Cl)ccc3c(=O)c2O)cc1OC`, for which the survival is 103%.
The result for `CCc1nn2c(=O)c(S(=O)(=O)Nc3ccc(Br)cc3F)c(C)nc2s1` reads 61%.
The result for `Cc1nc(CC(=O)Nc2ccc(C)c(C)c2)cs1` reads 80%; that for `CCCn1c2ccccc2c2cnn(CC(=O)NC(C)CC)c(=O)c21` (stereo not drawn), 64%.
The result for `CCOC(=O)c1noc2ncn(CC(=O)Nc3ccccc3OC)c(=O)c12` reads 133%; that for `CCOC(=O)N1CCN(C(=O)CN(c2cccc(Cl)c2)S(=O)(=O)c2ccccc2)CC1`, 63%.
For `CCn1c(=O)cc(OCC(=O)N(C)c2cc(Cl)ccc2C)c2ccccc21`, the survival was 62%.
In the case of `CCN(CC)C(=O)c1sc2c(c1C)c(=O)n(Cc1ccccc1)c(=O)n2Cc1ccc(Cl)cc1` it was 73%.
The result for `Cc1cc(C)cc(NC(=O)CSc2nc3c(cnn3-c3ccc(F)cc3)c(=O)[nH]2)c1` reads 65%; that for `Cc1nc(-c2ccccc2)sc1CCNS(=O)(=O)c1ccccc1`, 69%.
In the case of `O=C(Nc1ccc(C(F)(F)F)cc1)C(Cc1ccccc1)n1cccc1` (stereo not drawn) it was -2% (active).
As to `CC(C)c1cc(C(=O)NC(C)c2ccccc2)no1` (stereo not drawn), the survival was 81%.
The result for `CCCCOc1cccc(C2c3c(-c4cc(C)ccc4O)n[nH]c3C(=O)N2CCOC)c1` (stereo not drawn) reads 25%.
For `CCOC(=O)CSc1nc2c(sc3ccccc32)c(=O)n1CCO`, the survival was -6% (active).
In the case of `CCCCOc1ccc(C2(C(=O)O)CCCC2)cc1` it was 105%; in that of `O=C(Cn1c(=O)n(-c2ccc(F)cc2)c(=O)c2sc3ccccc3c21)NC1CCCCC1`, 91%; in that of `COc1ccc(CCN2C(=O)c3[nH]nc(-c4ccccc4O)c3C2c2ccc(OC)cc2)cc1` (stereo not drawn), 58%.
The result for `Cn1cc(S(=O)(=O)c2ccccc2)c(=O)c2cc(F)c(N3CCN(c4ccccc4)CC3)cc21` reads 135%.
For the molecule `Cc1cccc(C)c1NC(=O)c1ccc2c(c1)nnn2C1CCCC1`, the survival is -6% (active).
In the case of `CCOc1ccc(NC(=O)CSc2nc(-c3cccs3)cc(C(F)(F)F)c2C#N)cc1` it was 66%; in that of `CCN(CC)CCOC(=O)c1ccc(NC(=O)c2cc3c(s2)-c2ccccc2OC3)cc1`, 5% (active).
In the case of `CCSc1ncc(Cl)c(C(=O)Nc2ccc(S(=O)(=O)N(C)c3ccccc3)cc2)n1` it was 84%.
